In all, about 33,000 sequences were measured (“E-score (-0.5 to 0.5)”: median about -0.0014, highest 2% from about 0.25 on). What follows is part of a selection rich in the highest values, with near analogues and random picks from the rest.
Molecular target: T1, Cad1 (UniProt P24813)
T1 sequence: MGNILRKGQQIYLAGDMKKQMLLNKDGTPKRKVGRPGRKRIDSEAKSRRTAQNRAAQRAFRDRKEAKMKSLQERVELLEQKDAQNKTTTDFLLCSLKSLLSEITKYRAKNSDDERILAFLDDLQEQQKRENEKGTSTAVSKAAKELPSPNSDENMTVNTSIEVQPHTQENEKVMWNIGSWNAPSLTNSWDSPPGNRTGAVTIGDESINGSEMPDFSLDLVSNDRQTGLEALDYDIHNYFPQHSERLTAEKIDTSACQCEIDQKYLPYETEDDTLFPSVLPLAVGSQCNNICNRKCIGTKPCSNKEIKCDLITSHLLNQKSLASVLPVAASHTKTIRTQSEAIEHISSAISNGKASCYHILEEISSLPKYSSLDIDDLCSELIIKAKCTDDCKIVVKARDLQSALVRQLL
Assay: PBM E-score (8-mer binding enrichment) (E-score (-0.5 to 0.5)); higher = stronger / more preferred TF binding
Settings: protein concentration: 100 nM; construct: GST-full length
In short: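 E-scores (a modified Wilcoxon-Mann-Whitney statistic) were assigned by the Universal PBM Analysis Suite to every ungapped eight-base word pooled with its reverse complement. The input came from universal all-10-mer Agilent arrays made double-stranded by primer extension and probed with GST-tagged yeast transcription factors at about 100-200 nM. Fluorescent anti-GST detected bound protein, and masliner normalised the scans.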

Row | Sequence | PBM E-score
1 | CTTATAAG | -0.047
2 | CTAGTAAA | 0.0669
3 | CACACTCA | 0.194
4 | AAATAATT | 0.295
5 | ATCCAGGG | -0.173
6 | ACAACGAA | 0.145
7 | CTACCTAA | 0.0375
8 | TAGAACTA | 0.0157
9 | ACTAATAT | 0.302
10 | AGGCTGTA | -0.0168
11 | AAAAATTA | 0.254
12 | AAACGAAT | 0.017
13 | TGTGAAAA | 0.103
14 | AACTTGAG | -0.154
15 | AATTTAAG | 0.0522
16 | GTTCATGA | 0.262
17 | ATAATTTG | 0.278
18 | CCAGGGCG | -0.18
19 | GTTGGAGA | -0.0985
20 | AGTCGACT | 0.287
21 | CCCGCCGA | -0.0624
22 | CCGTCTAG | -0.128
23 | CGAATCGA | 0.325
24 | ATTCAATC | 0.263
25 | CTAACGGA | 0.294

Row | Sequence | PBM E-score
26 | GAATCAAC | 0.264
27 | ATCCACTA | 0.127
28 | AACGCGCA | 0.189
29 | AGTTATAT | 0.101
30 | CTATCAAA | 0.0734
31 | CATATTAG | 0.179
32 | CTATATTA | 0.241
33 | ACCAGAGG | -0.164
34 | ATTACTCG | 0.221
35 | ATGAACGG | -0.0252
36 | GGCATGCC | 0.00621
37 | TTATTCAA | 0.252
38 | GGTCCGAA | 0.143
39 | CTGAAGTC | -0.0337
40 | CCGCGAGA | -0.102
41 | CGCAGACC | -0.146
42 | AGAAAAGA | -0.0414
43 | AAGCAGAG | -0.111
44 | CGATCCCG | -0.265
45 | CTACATAA | -0.0789
46 | CATAGTAA | 0.141
47 | GGCAACCC | -0.174
48 | ACTTATCA | 0.116
49 | ATCAGAGA | -0.0164
50 | GATTAACC | 0.02

Row | Sequence | PBM E-score
51 | CTGTTGGC | -0.202
52 | AAATACTA | 0.0416
53 | ACTGTAAG | 0.167
54 | ATCGCGCA | 0.0635
55 | CAATAACA | -0.0158
56 | GGATATTA | 0.163
57 | GCCGCCGA | 0.277
58 | ATCGTGCG | 0.325
59 | ACGGGCAA | -0.05
60 | TCGGAACA | 0.268
61 | CTAACGAA | 0.153
62 | AAGCTCGC | 0.224
63 | AGTATCTC | 0.178
64 | ATCCTTCA | -0.174
65 | AAACGTAC | 0.0592
66 | CTTATTCA | 0.17
67 | AATGCGCA | 0.342
68 | ACATTCCG | 0.05
69 | AAACGAAC | 0.0751
70 | GCGATCGA | 0.248
71 | CTCGGGGA | -0.0482
72 | AGCAGATA | -0.0464
73 | CATACTGA | 0.103
74 | AGAGTGCT | 0.0363
75 | AGTCAAGA | 0.121

Row | Sequence | PBM E-score
76 | AAGTTGGT | 0.252
77 | AATATGTA | 0.206
78 | GACCACGA | 0.0423
79 | AAATGATA | 0.214
80 | CTATTACC | -0.0596
81 | AACTAAAG | 0.2
82 | GGCTGACC | -0.121
83 | CGAAATCA | 0.306
84 | GATATTCC | 0.0127
85 | ATCAGCAG | 0.191
86 | GCAACGAA | 0.275
87 | ATCGTTCA | 0.0567
88 | GCTCAGAC | -0.0381
89 | GACTACGA | -0.0382
90 | CGCTGACG | 0.0393
91 | CGTAATCC | 0.191
92 | CCACTATC | -0.0188
93 | ACCATCCG | -0.081
94 | TGACAAAA | 0.251
95 | AGAGACGG | 0.0418
96 | GGCGTTAC | -0.0303
97 | GCTTACAC | 0.23
98 | CAACGCGC | 0.311

— the supplement of paper PMC3334620
